# PubChem BioAssay (NCATS)
# Values without a mark were called inactive. Records with an inconclusive call do not appear. Where a call stands in place of a potency, no number is given. Active and inactive are the calls of the source. Unless noted, calls follow the shape of the dose curve; as a rule, active = well fitted curve in the direction sought with a large enough effect; inconclusive = small, poorly fitted or top-dose-only effect, or another doubt; inactive = no such curve, though single readings can be large; an effect the other way counts as inactive or inconclusive.
# Experiments:
# [1] = target: Cytochrome P450 2D6 (Homo sapiens) (UniProt P10635); assay: Cytochrome P450 family 2 subfamily D member 6 (CYP2D6) small molecule antagonists: luciferase biochemical (cell-free) qHTS assay (AID 1645840; active = well fitted curve in the direction sought with a large enough effect in the repeat runs; an effect the other way counts as inactive or inconclusive; also: nearly all actives have a fitted effect of over 55% in size; also: potency is read from the fitted curve at half-maximal effect)
# Outline: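 P450-Glo luminescent screen: recombinant CYP2D6 enzyme–proluciferin substrate mix preincubated with compound 10 min at room temperature, then NADPH regeneration added for 1 h at room temperature. Detection reagent added for 20 min; luciferin light read as relative luminescence units.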
# [2] = target: Cytochrome P450 2C9 (Homo sapiens) (UniProt P11712); assay: Cytochrome P450 family 2 subfamily C member 9 (CYP2C9) small molecule antagonists: luciferase biochemical (cell-free) qHTS assay (AID 1645842; active = well fitted curve in the direction sought with a large enough effect in the repeat runs; an effect the other way counts as inactive or inconclusive; also: nearly all actives have a fitted effect of over 55% in size; also: potency is read from the fitted curve at half-maximal effect)
# Outline: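 Luminescence, after 20 min with luciferin detection reagent, reflected CYP2C9 turnover during a 1 h NADPH-driven reaction at 37C. Enzyme-substrate mix contained 0.4% bovine serum albumin and was preincubated with compound 10 min at room temperature.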
# [3] = target: Rap guanine nucleotide exchange factor 3 (Homo sapiens) (UniProt O95398); assay: Confirmatory qHTS for antagonist of cAMP-regulated guanine nucleotide exchange factor 3 (EPAC1) (AID 1645880); also: potency is read from the fitted curve at half-maximal effect; nearly all actives have a fitted effect of over 55% in size
# Outline: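 Nucleotide exchange uses 100 nM EPAC1, 250 nM RAP1B-BODIPY-GDP and 50 uM GDP, with compounds in a concentration-titration series. After 5 min at room temperature, fluorescence (480 nm ex/540 nm em) is read every 5 min for 30 min. Data are normalized to control ATA and DMSO.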
# [4] = target: Rap guanine nucleotide exchange factor 3 (Homo sapiens) (UniProt O95398); assay: Confirmatory qHTS for agonist of cAMP-regulated guanine nucleotide exchange factor 3 (EPAC1) (AID 1645881);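 also: EPAC1 catalysed release of BODIPY-GDP from Rap1B seen as fluorescence loss; nearly all actives have a fitted effect of over 75% in size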
# [5] = target: Rap guanine nucleotide exchange factor 4 (Homo sapiens) (UniProt Q8WZA2); assay: Confirmatory qHTS for agonist of cAMP-regulated guanine nucleotide exchange factor 4 (EPAC2) (AID 1645884);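 also: nucleotide exchange releases bodipy-GDP from Rap1 and this lowers its fluorescence; nearly all actives have a fitted effect of over 65% in size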
# [6] = target: Rap guanine nucleotide exchange factor 4 (Homo sapiens) (UniProt Q8WZA2); assay: Confirmatory qHTS for antagonist of cAMP-regulated guanine nucleotide exchange factor 4 (EPAC2) (AID 1645885); also: nearly all actives have a fitted effect of over 25% in size
# [7] = target: Rap guanine nucleotide exchange factor 3 (Homo sapiens) (UniProt O95398); assay: Counterscreen qHTS for antagonist of cAMP-regulated guanine nucleotide exchange factor 3 (EPAC1) (AID 1645888);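 also: fluorescence loss as bound BODIPY-GDP is released from Rap1B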
# Outline: (§1)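 Measured: fluorescence of BODIPY-GDP bound to Rap1B, which falls as exchange proceeds. Conditions include 50 uM competing GDP, 5 and 30 min reads, and a later cAMP challenge for antagonist detection.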
# [8] = target: Rap guanine nucleotide exchange factor 3 (Homo sapiens) (UniProt O95398); assay: Counterscreen qHTS for agonist of cAMP-regulated guanine nucleotide exchange factor 3 (EPAC1) (AID 1645889); also: nearly all actives have a fitted effect of over 40% in size
# Outline: as §1
# [9] = target: Glutathione peroxidase 1 (Homo sapiens) (UniProt P07203); assay: Primary qHTS Assay for Inhibitors of Recombinant Selenoprotein Glutathione Peroxidase 1 (GPX1) (AID 1845191); also: nearly all actives have a fitted effect of over 65% in size
# Outline: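 Recombinant GPX1 (10 nM final) was preincubated with compound for 30 min at room temperature, then reacted with 1 mM GSH, 0.5 mM CHP, 0.5 mM NADPH and 100 nM glutathione reductase; NADPH fluorescence (340/450 nm) was read at 0 and 15 min.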
# [10] = HepG2 viability counterscreen (readout 2: ATP content) against the NCATS DSHEA and TCM libraries (AID 1794840);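 also: HepG2 cells exposed to substances for about 24 h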
# Outline: (§2)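 HepG2 cells (1,000 cells/well) attached ~4 h, then treated ~24 h at 37C with substances. Protease activity read by GF-AFC (25 uM final, 30 min, Ex/Em 380/510 nm); ATP content then by CellTiter-Glo luminescence.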
# [11] = HepG2 viability counterscreen (readout 1: protease activity) against the NCATS DSHEA and TCM libraries (AID 1794841);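 also: cells exposed to compounds for about 24 h before the protease read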
# Outline: as §2
# [12] = target: Phospholipid hydroperoxide glutathione peroxidase GPX4 (Homo sapiens) (UniProt P36969); assay: Primary qHTS Assay for Inhibitors of Recombinant Selenoprotein Glutathione Peroxidase 4 (GPX4) (AID 1845192); also: nearly all actives have a fitted effect of over 65% in size
# Outline: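 GR-coupled readout: 100 nM GR, 1 mM GSH, 0.5 mM NADPH; NADPH fluorescence (ex 340/em 450 nm) read at t=0 and after 15 min RT. GPX4 200 nM, preincubated 30 min with compound; substrate 0.5 mM CHP.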
# [13] = target: Cytochrome P450 3A4 (Homo sapiens) (UniProt P08684); assay: qHTS for inhibitors of CYP3A4 against the NCATS DSHEA and TCM libraries (AID 1919971);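 also: inhibition lowers luminescence from luciferin made by CYP3A4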
# Outline: (§3)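 Light output from converted D-luciferin reports remaining CYP activity. Compounds preincubate with enzyme and substrate for 15 min; NADPH regeneration (1x final) runs the reaction for 30-45 min.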
# [14] = target: Cytochrome P450 2D6 (Homo sapiens) (UniProt P10635); assay: qHTS for inhibitors of CYP2D6 against the NCATS DSHEA and TCM libraries (AID 1919972)
# Outline: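 Steps: enzyme plus luciferin substrate dispensed; test substances pinned; 15 min RT; 1x NADPH regenerating solution added, 30–45 min RT protected from light; detection reagent, 30 min RT; luminescence measured. Minus-enzyme wells as background.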
# [15] = target: Cytochrome P450 2C9 (Homo sapiens) (UniProt P11712); assay: qHTS for inhibitors of CYP2C9 against the NCATS DSHEA and TCM libraries (AID 1919973);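 also: luminogenic pro-luciferin CYP2C9 substrate turned into luciferin with NADPH regeneration; series mostly up to about 34 µM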
# Outline: as §3
# [16] = target: Cytochrome P450 2C19 (Homo sapiens) (UniProt P33261); assay: qHTS for inhibitors of CYP2C19 against the NCATS DSHEA and TCM libraries (AID 1919974);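 also: luminescence from luciferin released by CYP2C19 oxidation of a pro-luciferin substrate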
# Outline: as §3
# [17] = KB-3-1 P-gp reporter qHTS against the NCATS DSHEA and TCM libraries (AID 1919975)
# Outline: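 Parental KB-3-1 human cervical adenocarcinoma cells (500 cells/well, DMEM + 10% FBS) were treated with substances for ~72 h at 37C; viability was read by CellTiter-Glo luminescence.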
# [18] = target: Cytochrome P450 1A2 (Homo sapiens) (UniProt P05177); assay: qHTS for inhibitors of CYPIA2 against the NCATS DSHEA and TCM libraries (AID 1919976);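 also: light from luciferin formed by CYP1A2 from a pro-luciferin substrate; series mostly up to about 37 µM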
# Outline: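 In this quantitative HTS, inhibition of recombinant human CYP1A2 was measured as loss of luciferin-derived luminescence. Turnover ran 30-45 min at RT after NADPH regeneration solution was added.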
# [19] = qHTS Counterscreen for compound interference against the NCATS DSHEA and TCM libraries (AID 1919978); details: firefly luciferase detection reagent interference, luminescence
# Outline: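 D-luciferin (1 uM final) or 100 mM potassium phosphate buffer alone was preincubated 15 min at RT with compounds (19.5 nM to 39.8 uM final). Luciferin detection reagent was then added and luminescence read after 30 min at RT.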
# [20] = Dual reporter qHTS for agonist of Pregnane X Receptor (hPXR) against the NCATS DSHEA and TCM libraries: Fluorescence readout (AID 1920058)
# Outline: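 Measures viability of the PXR reporter HepG2 line by protease-substrate fluorescence (405/540 nm), taken 1 h after CellTiter-Fluor addition. Substances are tested as concentration series over a ~24 h exposure, with rifampicin as agonist control.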
# [21] = target: Nuclear receptor subfamily 1 group I member 2 (Homo sapiens) (UniProt O75469); assay: Dual reporter qHTS for agonist of Pregnane X Receptor (hPXR) against the NCATS DSHEA and TCM libraries: Luminescence readout (AID 1920059)
# Outline: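 hPXR-LucHepG2 cells in phenol red-free DMEM with 5% charcoal-stripped FBS, 2000 cells/well, attached 5 h, then exposed 24 h at 37C to compounds; rifampicin as positive agonist control (2.8 nM–92 uM). Luciferase luminescence read.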
# [22] = target: Nuclear receptor subfamily 1 group I member 2 (Homo sapiens) (UniProt O75469); assay: Dual reporter qHTS for antagonist of Pregnane X Receptor (hPXR) against the NCATS DSHEA and TCM libraries: Luminescence Readout (AID 1920060);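 also: HepG2 cells carrying hPXR luciferase reporter stimulated with rifampicin at 2 µM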
# Outline: (§4)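 Antagonist mode: rifampicin 2 uM final co-added with compounds to hPXR-LucHepG2 cells for 24 h at 37C. Viability by CellTiter-Fluor, Ex/Em 405/540 nm, 1 h; reporter by ONE-Glo luminescence.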
# [23] = Dual reporter qHTS for antagonist of Pregnane X Receptor (hPXR) against the NCATS DSHEA and TCM libraries: Fluorescence Readout (AID 1920061)
# Outline: as §4
# Chain of Cytochrome P450 2C9 (Homo sapiens) (P11712 whole entry, looked up): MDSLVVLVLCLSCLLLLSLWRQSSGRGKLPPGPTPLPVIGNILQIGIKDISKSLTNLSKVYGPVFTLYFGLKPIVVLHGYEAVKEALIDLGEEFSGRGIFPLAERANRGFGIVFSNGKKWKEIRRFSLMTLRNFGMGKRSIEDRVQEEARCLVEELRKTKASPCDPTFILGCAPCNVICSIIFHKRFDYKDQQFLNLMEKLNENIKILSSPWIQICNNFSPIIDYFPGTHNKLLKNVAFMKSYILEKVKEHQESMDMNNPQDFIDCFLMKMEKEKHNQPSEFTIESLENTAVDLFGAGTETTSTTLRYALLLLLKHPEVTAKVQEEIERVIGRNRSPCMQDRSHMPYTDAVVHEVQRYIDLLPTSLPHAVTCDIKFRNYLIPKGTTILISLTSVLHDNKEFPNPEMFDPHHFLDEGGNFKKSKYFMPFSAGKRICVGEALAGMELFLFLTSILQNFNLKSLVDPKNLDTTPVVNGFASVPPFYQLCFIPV
# Chain of Glutathione peroxidase 1 (Homo sapiens) (P07203 whole entry, looked up): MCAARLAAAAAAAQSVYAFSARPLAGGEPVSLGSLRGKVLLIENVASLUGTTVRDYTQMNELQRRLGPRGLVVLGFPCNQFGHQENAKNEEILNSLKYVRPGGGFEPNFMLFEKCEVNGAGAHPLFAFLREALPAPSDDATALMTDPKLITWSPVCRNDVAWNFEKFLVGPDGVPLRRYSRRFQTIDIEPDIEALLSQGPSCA
# Chain of Rap guanine nucleotide exchange factor 4 (Homo sapiens) (Q8WZA2 whole entry, looked up): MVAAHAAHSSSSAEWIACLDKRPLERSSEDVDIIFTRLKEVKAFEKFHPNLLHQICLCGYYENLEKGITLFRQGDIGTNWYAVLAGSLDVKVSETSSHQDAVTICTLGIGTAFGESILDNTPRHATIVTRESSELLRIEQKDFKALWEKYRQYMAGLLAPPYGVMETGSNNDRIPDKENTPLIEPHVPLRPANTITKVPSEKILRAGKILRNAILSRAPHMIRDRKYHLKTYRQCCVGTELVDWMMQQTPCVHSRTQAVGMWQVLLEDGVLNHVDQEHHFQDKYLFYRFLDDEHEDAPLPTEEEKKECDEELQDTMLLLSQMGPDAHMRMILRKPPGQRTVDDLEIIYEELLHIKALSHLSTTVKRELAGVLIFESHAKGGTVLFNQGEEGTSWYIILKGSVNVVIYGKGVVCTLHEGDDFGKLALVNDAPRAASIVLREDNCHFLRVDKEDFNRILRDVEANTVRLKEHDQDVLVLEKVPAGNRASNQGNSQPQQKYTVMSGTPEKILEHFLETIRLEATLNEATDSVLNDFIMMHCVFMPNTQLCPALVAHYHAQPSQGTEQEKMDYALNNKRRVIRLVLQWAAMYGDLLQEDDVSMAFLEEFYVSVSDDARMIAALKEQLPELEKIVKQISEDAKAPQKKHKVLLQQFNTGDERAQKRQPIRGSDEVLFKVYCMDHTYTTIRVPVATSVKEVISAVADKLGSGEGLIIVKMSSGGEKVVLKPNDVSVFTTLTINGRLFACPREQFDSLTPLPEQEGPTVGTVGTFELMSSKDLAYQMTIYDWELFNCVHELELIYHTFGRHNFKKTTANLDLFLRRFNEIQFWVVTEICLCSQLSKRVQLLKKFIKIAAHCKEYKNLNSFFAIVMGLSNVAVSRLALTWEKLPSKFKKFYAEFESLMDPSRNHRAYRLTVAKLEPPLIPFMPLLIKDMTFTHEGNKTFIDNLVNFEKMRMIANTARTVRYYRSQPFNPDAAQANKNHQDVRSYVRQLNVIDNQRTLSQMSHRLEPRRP
# Chain of Cytochrome P450 2D6 (Homo sapiens) (P10635 whole entry, looked up): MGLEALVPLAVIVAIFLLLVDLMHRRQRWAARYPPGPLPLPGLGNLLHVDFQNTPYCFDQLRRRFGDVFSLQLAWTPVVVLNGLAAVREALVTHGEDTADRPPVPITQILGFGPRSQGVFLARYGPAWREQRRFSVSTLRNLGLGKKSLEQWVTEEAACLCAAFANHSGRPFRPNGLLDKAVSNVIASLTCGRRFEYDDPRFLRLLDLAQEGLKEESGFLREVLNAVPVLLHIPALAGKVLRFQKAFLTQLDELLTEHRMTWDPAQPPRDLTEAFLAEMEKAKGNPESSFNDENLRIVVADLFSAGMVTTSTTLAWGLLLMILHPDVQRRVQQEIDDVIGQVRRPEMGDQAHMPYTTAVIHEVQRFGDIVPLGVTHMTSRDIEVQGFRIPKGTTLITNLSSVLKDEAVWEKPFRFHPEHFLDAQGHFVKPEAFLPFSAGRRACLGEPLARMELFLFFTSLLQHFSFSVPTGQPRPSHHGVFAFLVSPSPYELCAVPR
# Chain of Rap guanine nucleotide exchange factor 3 (Homo sapiens) (O95398 whole entry, looked up): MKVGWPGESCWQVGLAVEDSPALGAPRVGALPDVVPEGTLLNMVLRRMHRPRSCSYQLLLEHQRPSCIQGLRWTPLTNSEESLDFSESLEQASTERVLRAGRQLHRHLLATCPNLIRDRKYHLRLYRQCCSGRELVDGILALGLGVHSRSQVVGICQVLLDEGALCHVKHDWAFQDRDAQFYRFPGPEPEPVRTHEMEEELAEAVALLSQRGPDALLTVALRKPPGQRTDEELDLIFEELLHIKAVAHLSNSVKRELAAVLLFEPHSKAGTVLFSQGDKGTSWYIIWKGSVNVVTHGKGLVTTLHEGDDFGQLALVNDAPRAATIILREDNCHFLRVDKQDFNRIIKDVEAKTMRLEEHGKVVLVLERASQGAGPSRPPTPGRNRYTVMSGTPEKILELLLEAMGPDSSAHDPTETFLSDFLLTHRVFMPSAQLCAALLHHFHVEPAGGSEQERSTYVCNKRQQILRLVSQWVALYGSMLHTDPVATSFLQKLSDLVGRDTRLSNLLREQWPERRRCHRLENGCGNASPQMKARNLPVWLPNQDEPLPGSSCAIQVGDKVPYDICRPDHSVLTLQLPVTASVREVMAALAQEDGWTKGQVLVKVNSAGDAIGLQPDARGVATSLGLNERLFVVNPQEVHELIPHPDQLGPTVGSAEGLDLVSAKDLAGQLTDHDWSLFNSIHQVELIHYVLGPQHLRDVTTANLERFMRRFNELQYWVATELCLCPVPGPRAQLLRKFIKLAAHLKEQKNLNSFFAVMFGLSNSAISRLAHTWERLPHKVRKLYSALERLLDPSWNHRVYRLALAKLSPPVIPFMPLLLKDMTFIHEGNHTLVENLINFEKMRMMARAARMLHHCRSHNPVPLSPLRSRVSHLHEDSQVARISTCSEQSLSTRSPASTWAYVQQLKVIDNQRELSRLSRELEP
# Chain of Nuclear receptor subfamily 1 group I member 2 (Homo sapiens) (O75469 whole entry, looked up): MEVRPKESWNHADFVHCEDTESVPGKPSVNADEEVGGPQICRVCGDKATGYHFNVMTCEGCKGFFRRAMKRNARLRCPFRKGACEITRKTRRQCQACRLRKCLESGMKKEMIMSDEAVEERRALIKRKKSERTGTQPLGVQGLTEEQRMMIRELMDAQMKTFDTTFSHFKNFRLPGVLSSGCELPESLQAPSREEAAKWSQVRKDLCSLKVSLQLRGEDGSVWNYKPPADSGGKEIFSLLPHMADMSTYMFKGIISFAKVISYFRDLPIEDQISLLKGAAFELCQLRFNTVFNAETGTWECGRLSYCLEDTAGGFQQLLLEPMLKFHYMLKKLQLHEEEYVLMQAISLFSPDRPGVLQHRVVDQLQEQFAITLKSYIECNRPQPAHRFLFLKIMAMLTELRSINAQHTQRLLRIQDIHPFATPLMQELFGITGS
# Chain of Phospholipid hydroperoxide glutathione peroxidase GPX4 (Homo sapiens) (P36969 whole entry, looked up): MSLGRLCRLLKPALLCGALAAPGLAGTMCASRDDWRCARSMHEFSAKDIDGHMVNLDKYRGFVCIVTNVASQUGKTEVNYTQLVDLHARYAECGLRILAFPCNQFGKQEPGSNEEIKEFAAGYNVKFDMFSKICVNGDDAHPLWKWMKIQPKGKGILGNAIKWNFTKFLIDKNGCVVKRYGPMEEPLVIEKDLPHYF
# Chain of Cytochrome P450 1A2 (Homo sapiens) (P05177 whole entry, looked up): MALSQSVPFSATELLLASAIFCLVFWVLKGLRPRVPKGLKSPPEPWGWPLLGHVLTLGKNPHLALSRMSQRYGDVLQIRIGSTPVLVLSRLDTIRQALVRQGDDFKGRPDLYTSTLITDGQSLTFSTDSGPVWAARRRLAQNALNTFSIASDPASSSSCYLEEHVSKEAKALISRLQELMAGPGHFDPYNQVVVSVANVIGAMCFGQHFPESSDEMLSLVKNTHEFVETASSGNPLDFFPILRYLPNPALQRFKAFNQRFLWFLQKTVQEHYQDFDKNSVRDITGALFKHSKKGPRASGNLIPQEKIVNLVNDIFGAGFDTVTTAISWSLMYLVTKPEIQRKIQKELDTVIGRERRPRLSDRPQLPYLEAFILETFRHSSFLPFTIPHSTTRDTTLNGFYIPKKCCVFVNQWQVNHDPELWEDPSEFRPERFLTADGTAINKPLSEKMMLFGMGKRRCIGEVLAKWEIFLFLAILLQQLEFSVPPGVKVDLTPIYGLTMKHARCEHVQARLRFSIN
# Chain of Cytochrome P450 3A4 (Homo sapiens) (P08684 whole entry, looked up): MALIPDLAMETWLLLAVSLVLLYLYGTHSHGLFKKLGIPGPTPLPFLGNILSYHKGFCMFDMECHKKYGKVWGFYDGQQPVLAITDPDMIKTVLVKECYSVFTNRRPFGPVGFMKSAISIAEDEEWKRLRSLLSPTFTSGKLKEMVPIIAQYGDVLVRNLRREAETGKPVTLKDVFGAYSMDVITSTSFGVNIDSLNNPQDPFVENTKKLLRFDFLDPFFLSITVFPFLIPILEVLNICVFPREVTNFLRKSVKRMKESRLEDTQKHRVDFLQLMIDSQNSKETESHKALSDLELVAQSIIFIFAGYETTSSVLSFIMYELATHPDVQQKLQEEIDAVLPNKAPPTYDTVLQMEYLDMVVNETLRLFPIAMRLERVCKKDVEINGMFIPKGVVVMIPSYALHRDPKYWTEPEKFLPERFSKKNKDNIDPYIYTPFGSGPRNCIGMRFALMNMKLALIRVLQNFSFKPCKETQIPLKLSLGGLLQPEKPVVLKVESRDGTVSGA
compound,measurement,setting,value
CC(C)(C)c1ccc(-c2nc(SCCCOc3ccccc3)n3[nH]c(=O)cc3n2)cc1,Potency,[1],inactive
same,Potency,[2],10.7 µM (active)
same,Potency,[3],60.1 µM (active)
same,Potency,[4],inactive
same,Potency,[5],inactive
same,Potency,[6],inactive
same,Potency,[7],inactive
same,Potency,[8],inactive
COc1ccc(C=CC(=O)O)cc1,Potency,[1],inactive
same,Potency,[2],inactive
same,Potency,[9],inactive
COc1ccccc1NC(=O)c1oc2ccccc2c1NC(=O)c1ccccc1C(F)(F)F,Potency,[1],inactive
same,Potency,[2],2.68 µM (active)
COc1ccc(C(=O)Nc2nc3ccccc3n2CCOc2ccc(Cl)cc2)cc1,Potency,[1],inactive
same,Potency,[2],26.8 µM (active)
Cc1ccc2nc(-c3ccccn3)c(Nc3ccccc3C)n2c1,Potency,[1],21.3 µM (active)
same,Potency,[2],1.9 µM (active)
Cc1cccc(OCCCSc2nc(-c3ccc(C(C)(C)C)cc3)nc3cc(=O)[nH]n23)c1C,Potency,[1],inactive
same,Potency,[2],13.5 µM (active)
same,Potency,[3],37.9 µM (active)
same,Potency,[4],inactive
same,Potency,[5],inactive
same,Potency,[6],inactive
same,Potency,[7],inactive
same,Potency,[8],inactive
N[C@@H]1CCCCN(c2c(F)cc3c(=O)c(C(=O)O)cn(C4CC4)c3c2Cl)C1,Potency,[1],inactive
same,Potency,[2],inactive
same,Potency,[9],inactive
COc1ccc(-c2noc(CCCC(=O)Nc3cccc(Cl)c3C)n2)cc1,Potency,[1],inactive
same,Potency,[2],3.79 µM (active)
OCC=Cc1ccccc1,Potency,[1],inactive
same,Potency,[2],19 µM (active)
same,outcome,[10],inactive
same,outcome,[11],inactive
same,Potency,[9],inactive
same,Potency,[12],inactive
same,outcome,[13],inactive
same,outcome,[14],inactive
same,outcome,[15],inactive
same,outcome,[16],inactive
same,outcome,[17],inactive
same,outcome,[18],inactive
same,max response,[19],2.25%
same,outcome,[20],inactive
same,outcome,[21],inactive
same,outcome,[22],inactive
same,outcome,[23],inactive
Cc1cc(OCCCSc2nc(-c3ccc(C(C)(C)C)cc3)nc3cc(=O)[nH]n23)ccc1Cl,Potency,[1],inactive
same,Potency,[2],15.1 µM (active)
same,Potency,[3],67.5 µM (active)
same,Potency,[4],inactive
same,Potency,[5],inactive
same,outcome,[6],inactive [at 12.7 µM]
same,Potency,[7],inactive
same,Potency,[8],inactive
CC1=C(C(=O)Nc2cccc(-c3cn[nH]c3)c2)C(c2ccccc2Cl)N=C(Nc2nc3ccccc3o2)N1 (stereo not given),Potency,[1],21.3 µM (active)
same,Potency,[2],1.07 µM (active)
COc1ccc(-n2nc3c(N4CCCC(C(=O)NCCc5ccccc5C)C4)nnc(C)c3c2C)cc1 (stereo not given),Potency,[1],2.68 µM (active)
same,Potency,[2],0.674 µM (active)
CCOc1ccc(CNC(=O)Cn2c(=O)c3cccn3c3ccc(F)cc32)cc1OC,Potency,[1],inactive
same,Potency,[2],inactive
CCCOCc1cc(CN2CCN(c3cccc(Cl)c3)CC2)c(O)c2ncccc12,Potency,[1],inactive
same,Potency,[2],6.74 µM (active)
Cc1ccc(Cn2c(CN3CCC(C(=O)NCCc4ccccc4)CC3)cc3ccccc32)cc1,Potency,[1],0.0477 µM (active)
same,Potency,[2],2.13 µM (active)
